Assay outcomes (PubChem)
Shown are actives, neighbours in structure and some others; about 1.6% of the full set was active somewhere.
KCNQ2 enhance – potentiators of rat KCNQ2 potassium channel | Potassium voltage-gated channel subfamily KQT member 2 (Rattus norvegicus), O88943 | CHO-K1 KCNQ2, FluxOR thallium flux fluorescence; active compounds read high | B-score at 10 µM | actives 0.54% (n = 310,000) | AID 2239, 2010;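 active = fluorescence ratio B-score at least 3 SD of library B-scores, with initial fluorescence B-score within 3 of them, cut at about 5.3 in these data; same plate scores as AID 2156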;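 note: B-score of peak minus minimum over baseline fluorescence ratio after K+ and Tl+ stimulus; positive B-score means potentiation of KCNQ2 with more thallium influx and brighter signal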
KCNQ2 block – rat KCNQ2 potassium channel inhibitors, primary screen, cell-based, CHO-K1, FluxOR thallium flux, B-score | 20 min; active compounds read low | B-score at 10 µM | Potassium voltage-gated channel subfamily KQT member 2 (Rattus norvegicus), O88943 | AID 2156, 2009 | actives 1.1% (n = 310,000);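 active = fluorescence ratio B-score at most minus 3 library SDs, with starting brightness B-score within 2 library SDs, cut at about -5.5 in these data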
KCNQ2 inh conf – rat KCNQ2 potassium channel inhibitors, confirmation, cell-based, thallium flux | shares compounds with KCNQ2 block | KCNQ2-expressing cells, inhibition; active compounds read low | activity change, negative = inhibition, % at 10 µM | actives 57% (n = 1,000) | AID 493025, 2011;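 note: 0% = vehicle wells and values are ratio percent relative to vehicle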
KCNQ1 spec – human KCNQ1 channel inhibition, counter-screen for KCNQ2 inhibitor project, cell-based, FluxOR thallium flux; shares compounds with KCNQ2 block; KCNQ1-expressing cells, FluxOR thallium flux fluorescence; active compounds read low; activity change, negative = inhibition, % at 10 µM; actives 15% (n = 1,000); AID 493026, 2011;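 active = activity change at least 3 SD of negative controls below their mean in both duplicate wells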;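 note: CHO cells stably transfected with KCNQ1 and depolarized by potassium stimulus; peak minus minimum fluorescence over baseline after thallium addition; 0% = vehicle negative control and -100% = blank without thallium stimulus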
Target sequence (P51787 whole entry, looked up): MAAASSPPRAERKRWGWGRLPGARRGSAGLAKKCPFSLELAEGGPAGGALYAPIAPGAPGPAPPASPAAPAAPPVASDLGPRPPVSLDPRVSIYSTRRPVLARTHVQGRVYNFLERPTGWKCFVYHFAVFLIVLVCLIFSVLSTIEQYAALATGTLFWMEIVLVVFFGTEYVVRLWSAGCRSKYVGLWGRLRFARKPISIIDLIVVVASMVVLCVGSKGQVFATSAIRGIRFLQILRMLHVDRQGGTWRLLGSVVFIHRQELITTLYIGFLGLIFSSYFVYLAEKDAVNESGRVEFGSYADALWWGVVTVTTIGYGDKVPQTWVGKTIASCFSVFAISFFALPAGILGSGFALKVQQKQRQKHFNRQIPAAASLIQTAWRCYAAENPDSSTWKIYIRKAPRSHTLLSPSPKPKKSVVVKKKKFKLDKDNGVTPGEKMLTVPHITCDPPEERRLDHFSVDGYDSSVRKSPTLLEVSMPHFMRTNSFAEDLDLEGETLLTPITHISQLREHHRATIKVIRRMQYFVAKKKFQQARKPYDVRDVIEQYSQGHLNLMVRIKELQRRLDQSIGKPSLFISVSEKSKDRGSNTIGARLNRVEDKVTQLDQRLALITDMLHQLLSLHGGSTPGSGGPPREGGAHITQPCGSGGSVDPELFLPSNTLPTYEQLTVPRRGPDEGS
CHO parental ctr – thallium flux change in parental CHO cells, counter-screen for KCNQ2 inhibitor project. actives 14% (n = 1,000). shares compounds with KCNQ2 block. AID 493029, 2011. active compounds read low. activity change, % at 10 µM;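 note: 0% = vehicle negative controls with stimulus buffer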
KCNQ2 patch conf – rat KCNQ2 channel inhibitors, confirmation, cell-based, automated patch clamp, single concentration; shares compounds with KCNQ2 block; KCNQ2-expressing cells, automated patch clamp current; calls only at 10 µM; actives 49% (n = 550); AID 588531, 2011
* hit, by the source's call; i = inactive; x = no result shown; + = active, no number. Unless noted, the rule behind the calls is not given here.

SMILES	KCNQ2 enhance	KCNQ2 block	KCNQ2 inh conf	KCNQ1 spec	CHO parental ctr	others
Cc1cc2c(cc1S(=O)(=O)N(C)Cc1ccccc1)OCC(=O)N2	x	i	x	x	x
CCOC(=O)Oc1ccc(/C=C2\N=C(C)OC2=O)cc1	x	i	x	x	x
COc1ccc(N2Cc3ccccc3/C2=N\C(=O)Nc2ccccc2)cc1	-7.11	-7.11*	-27.5%*	i	i	KCNQ2 patch conf=+
Cn1c(SCc2cccc([N+](=O)[O-])c2)nc2c(c1=O)SCC2	2.2	i	x	x	x
C=CCn1c(SCC(N)=O)nc2sc3c(c2c1=O)CCC3	-9.26	-9.26*	i	i	i
COc1ccccc1C(=O)C1CCCN(C(=O)CN2CCCCC2=O)C1 (centres undefined)	x	i	x	x	x
CCCC(C1=C(O)CC(C)(C)CC1=O)C1C(=O)CC(C)(C)CC1=O (centres undefined)	x	i	x	x	x
CN(C)c1cc(-c2ccc(Cl)c(Cl)c2)oc(=O)c1Cl	x	i	x	x	x
Cc1ccc(S(=O)(=O)NCCSc2nnnn2-c2cc(C)ccc2C)cc1	0.86	i	x	x	x
CCOC(=O)CNC(c1ccccc1)c1cc(Br)ccc1NC(C)=O (centres undefined)	x	i	x	x	x
CN(CC(=O)Nc1cccc(F)c1)C(=O)c1ccncc1	x	i	x	x	x
CCOC(=O)c1c(NC(=O)c2ccco2)sc2c1CCCCC2	2.35	i	x	x	x
O=C(NCCc1cnc[nH]1)c1ccc(-c2ccccc2)cc1	x	i	x	x	x
O=C(Cn1cccc1C(=O)c1ccccc1)NCCCc1ccccc1	0.8	i	x	x	x
Nc1cccc(CN2CCCC2)c1	1.31	i	x	x	x
CC(C)(C)c1ccc(NC(=O)NC2CCCc3ccccc32)cc1 (centres undefined)	x	i	x	x	x
COc1ccc(CNC(=O)C(c2cccs2)N(Cc2ccco2)C(=O)Cc2cccs2)cc1 (centres undefined)	-14	-14*	-29.0%*	i	i	KCNQ2 patch conf=+
Cc1onc(-c2ccccc2)c1C(=O)NC(=S)Nc1sc2c(c1C#N)CCCC2	2.63	i	x	x	x
CCc1cc(SC#N)cc(C)c1NC(=O)CCl	10.9*	i	x	x	x
COc1cc(C)nc(OCCNC(=O)COc2ccc(Cl)cc2C)n1	-7.52	-7.52*	i	i	i
O=C(NC1C2CC3CC(C2)CC1C3)C1CCCCC1 (centres undefined)	1.95	i	x	x	x
Cc1ccc(C(=O)NC(C)c2ccc3c(c2)OCO3)s1 (centres undefined)	3.1	i	x	x	x
CC(C)Cn1c(O)c(N=NC(=O)c2cccc(S(=O)(=O)N3CCCCC3)c2)c2ccccc21	-9.29	-9.29*	i	i	i
CCC(=O)N1CCc2cc(S(=O)(=O)NC(Cc3ccccc3)C(=O)O)ccc21 (centres undefined)	1.41	i	x	x	x
CCCOc1ccc(CNCCCOCC)cc1OC	0.08	i	x	x	x
SMILES	KCNQ2 enhance	KCNQ2 block	KCNQ2 inh conf	KCNQ1 spec	CHO parental ctr	others
CCOC(=O)N1C/C(=C\c2ccccc2)C(=O)/C(=C/c2ccccc2)C1	-6.92	-6.92*	-33.0%*	i	i	KCNQ2 patch conf=i
Cc1cc(C)c2ccc(NN)nc2c1O	x	i	x	x	x
COc1ccc(OCC(=O)N2CCc3ccccc3C2)cc1	x	i	x	x	x
O=c1[nH]cnc2scc(-c3ccc(Br)cc3)c12	0.84	i	x	x	x
CSCCC(NC(=O)c1ccc(Cl)cc1)C(=O)OCC(=O)Nc1cc(Cl)ccc1C (centres undefined)	-6.82	-6.82*	-26.5%*	i	i	KCNQ2 patch conf=+
CCN1CCc2c(sc(NC(=O)c3ccc(S(=O)(=O)N(C)CC4CCCO4)cc3)c2C(N)=O)C1 (centres undefined)	2.39	i	x	x	x
Cc1ccc(C(CCN(Cc2ccccc2)C(=O)c2ccco2)c2ccco2)cc1 (centres undefined)	-8.01	-8.01*	-27.0%*	i	i	KCNQ2 patch conf=i
CC(=O)Nc1ccc([C@H]2[C@H](C)CC[C@H]3C(=O)N4[C@@H](CC[C@@H](C)[C@@H]4c4ccc(NC(C)=O)cc4)C(=O)N32)cc1	0.28	i	x	x	x
Cc1cc(C)c(C)c(OCCNCc2ccccc2)c1	x	i	x	x	x
CCNc1c(NS(=O)(=O)c2ccc(Cl)s2)c(=O)oc2ccccc12	x	i	x	x	x
O=C(CCCCCN1C(=O)[C@@H]2Cc3ccccc3CN2C1=O)NCCc1ccccc1	x	i	x	x	x
COc1cc2c(cc1OC)C(C)N(C(=O)c1cc3c(s1)-c1c(C)cccc1OC3)CC2 (centres undefined)	-6.68	-6.68*	-36.5%*	i	i	KCNQ2 patch conf=+
COc1ccc(/C=C/C(=O)CC(O)(c2ccccc2)C(F)(F)F)cc1 (centres undefined)	x	i	x	x	x
O=C(CSc1nnc(COc2ccc(Cl)cc2)o1)N1CCCC1	0.93	i	x	x	x
O=C(Nc1ccc2c(c1)OCCO2)c1cc2sccc2n1Cc1ccccc1	x	i	x	x	x
COc1ccc(C2CC(=O)c3c(O)cc(O)cc3O2)c(CC=C(C)C)c1OC (centres undefined)	-12.6	-12.6*	-33.5%*	i	i	KCNQ2 patch conf=+
COc1ccc(C(=O)C/C(=C\C(=O)c2ccc(C)cc2)c2ccccc2)cc1	-7.67	-7.67*	i	i	i
COC(=O)C1=C(C)N(Cc2ccccc2)C(=NCCCCO)N[C@H]1CCc1ccccc1	x	i	x	x	x
Cc1c(CCOC(=O)CC23CC4CC(CC(C)(C4)C2)C3)sc[n+]1CC(=O)c1ccccc1	-7.85	-7.85*	i	i	i
Cc1ccc(S(=O)(=O)N(C)c2ccccc2C(=O)Nc2ccc(F)cc2F)cc1	-8.57	-8.57*	i	i	i
Cc1cc(Cl)ccc1OCC(=O)Nc1ccccc1N1CCOCC1	x	i	x	x	x
CCN(CC)C(=O)c1c2c(nc3ccccc13)-c1ccccc1CC2	-8.82	-8.82*	i	i	i
CCC(C)Sc1cccc(-c2nc3ccc(Cl)cn3c2NCc2ccccc2)c1 (centres undefined)	-7.3	-7.3*	-33.0%*	-37.5%*	-25.0%*	KCNQ2 patch conf=+
Cc1ccc(-c2cc(=O)c3cc(Cl)ccc3[nH]2)cc1	1.42	i	x	x	x
COc1ccc(C2SCC(=O)N2CC23CC4CC(CC(C4)C2)C3)cc1 (centres undefined)	-6.88	-6.88*	-33.0%*	i	i	KCNQ2 patch conf=i
Cc1ccc(C23CC4CC(CC(NC(=O)NCCN(C)C)(C4)C2)C3)cc1	x	i	x	x	x
Cc1ccccc1OCC(=O)N1N=C(C(F)(F)F)CC1(O)C(C)(C)C (centres undefined)	-8.15	-8.15*	i	i	i
